From PubChem BioAssay (Tox21)
Records with an inconclusive call do not appear. Values without a mark were called inactive. Activity calls are given as the source filed them. Calls follow the shape of the dose curve; as a rule, active = well fitted inhibition curve with a large enough effect in the repeat runs; inconclusive = weak or mixed curves; inactive = no such curve, though single readings can be large or run the other way.

Each molecule was assayed against Cytochrome P450 3A4 (Homo sapiens) (UniProt P08684) (assay: Cytochrome P450 Family 3 Subfamily A Member 4 (CYP3A4) small molecule antagonists: luciferase reporter qHTS assay (AID 1671201; also: nearly all actives have a fitted effect of over 50% in size)). Conditions: P450-Glo CYP3A4 enzyme, luciferin luminescence, 1 h; series mostly up to 115 µM; activity change, negative = inhibition: at the top concentration.
Excerpt: National Center for Advancing Translational Sciences [NCATS]
U.S. Environmental Protection Agency [EPA]
National Institutes of Environmental Health Sciences [NIEHS]
National Toxicology Program [NTP]
U.S. Food and Drug Administration [FDA]
Cytochrome P450 (CYP) enzymes are membrane-bound hemeproteins that play a key role in metabolism of drugs and xenobiotics. Evaluation of the effect of chemicals on CYP isozymes is useful to minimize the adverse drug reactions and toxicities in drug development process. Tox21 chemicals were tested for their effect on CYP enzyme activities by using P450-Glo (TM) screening systems (Promega Corporation, Madison, WI). These systems provide a luminescent method containing proluciferin substrates and are converted to luciferin products by CYP isozymes. The luciferin products formed are detected with a luciferin detection reagent, and the amount of light produced is proportional to CYP activity. P450-Glo (TM) CYP3A4 screening system (Catalog. No. V9910) was used to detect the compounds that interfere in CYP3A4 activity. The positive control compound used for CYP3A4 assay is ketoconazole (Sigma-Aldrich, St. Louis, MO).
Tox21 Assay Protocol Summary:
Two ul of enzyme-substrate mix was dispensed into medium binding white/solid 1536-well plates (Greiner Bio-One North America Inc., Monroe, NC) using a BioRaptr Flying Reagent Dispenser (FRD, Beckman Coulter, Brea, CA). Compounds dissolved in DMSO and positive control (ketoconazole) were transferred to the assay plates at 23 nl using a Pintool station (Wako, San Diego, CA). The assay plates were incubated at room temperature for 10 min. Then 2 ul of NADPH regeneration solution was added to each well of the assay plates using an FRD and incubated at room temperature for 1 h. The reaction was stopped by adding 4 ul of detection reagent using an FRD and after 20 min incubation at room temperature the luminescence signal was measured using a ViewLux plate reader (Perkin Elmer, Shelton, CT). Data were expressed as relative luminescence units.
% is scaled to controls: 0 for no effect and ±100 for the full control effect; potency is read from the fitted curve at half-maximal effect.

Chain of Cytochrome P450 3A4 (Homo sapiens) (P08684 whole entry, looked up): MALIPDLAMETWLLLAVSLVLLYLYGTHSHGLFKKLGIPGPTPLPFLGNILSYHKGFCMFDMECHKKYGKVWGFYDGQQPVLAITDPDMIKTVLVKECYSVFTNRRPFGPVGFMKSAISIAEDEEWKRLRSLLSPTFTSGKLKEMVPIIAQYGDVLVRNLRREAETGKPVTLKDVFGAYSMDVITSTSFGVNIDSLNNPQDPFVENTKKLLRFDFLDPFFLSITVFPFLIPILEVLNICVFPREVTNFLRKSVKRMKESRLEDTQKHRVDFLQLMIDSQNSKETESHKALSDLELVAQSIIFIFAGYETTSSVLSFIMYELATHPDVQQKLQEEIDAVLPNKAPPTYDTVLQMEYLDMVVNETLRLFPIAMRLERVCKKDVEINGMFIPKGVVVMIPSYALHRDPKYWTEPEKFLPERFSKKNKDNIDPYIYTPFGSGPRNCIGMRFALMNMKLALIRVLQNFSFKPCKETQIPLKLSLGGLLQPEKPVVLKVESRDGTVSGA

Row | Structure (SMILES) | activity change, negative = inhibition | Potency
1 | CCCCCCCC(=O)N(C)C | 11.9% | 
2 | C=CC(=O)OCC[N+](C)(C)C | 0.202% | 
3 | CC(C)(C)C(=O)CC(=O)C(C)(C)C | -19% | 
4 | C/C(Cl)=C/CCl | 5.09% | 
5 | CCC(=O)OCCOc1ccccc1 | 43.5% | 
6 | NNC(=O)CCCCC(=O)NN |  | 11.2 µM (active)
7 | C=CCCCCCCCCCCCCCC | -5.46% [at 23.6 µM] | 
8 | O=C1c2ccccc2C(=O)N1CO | -3.5% | 
9 | O=C(O)Cc1ccccc1Oc1ccc(Cl)cc1Cl | 169% [at 52.9 µM] | 
10 | O=S(=O)(O)CC(O)CCl (stereo not given) | 2.44% | 
11 | C/C=C(\C)C=O | 1.88% | 
12 | CCOCCOCCOC(C)=O | 1.55% | 
13 | CN(C)CCC[C@@]1(c2ccc(F)cc2)OCc2cc(C#N)ccc21 | 7.75% [at 52.9 µM] | 
14 | CCO[Si](CC(C)C)(OCC)OCC |  | 31.7 µM (active)
15 | N=C(N)N | -2.08% [at 52.9 µM] | 
16 | Cc1cc(C)c(C)c(C)c1 | 1.69% | 
17 | C[C@@H]1NC(=O)[C@@H](N)CNC(=O)[C@H](C2CCNC(N)=N2)NC(=O)/C(=C/NC(N)=O)NC(=O)[C@H](CNC(=O)C[C@@H](N)CCCN)NC1=O (stereo not given in full) | 1.92% [at 0.435 µM] | 
18 | CC(C)CC(O)Cc1ccccc1 (stereo not given) | 56% | 
19 | Cc1ccc(S(=O)(=O)NC(=O)NN2CC3CCCC3C2)cc1 (stereo not given) | -5.14% [at 52.9 µM] | 
20 | CCCCCC(=O)CC | 6.76% | 

Row | Structure (SMILES) | activity change, negative = inhibition | Potency
21 | Cc1ccc2ccccc2n1 | 33.7% | 
22 | CCCCCCC(O)CO (stereo not given) | 1.3% | 
23 | CC(C)=CCC/C(C)=C\C#N | -1.06% | 
24 | CC(C)(O)c1ccc(C(C)(C)O)cc1 | -1.09% | 
25 | CC/C=C\CCOC(=O)c1ccccc1 | 27% | 
26 | O=Cc1ccccc1S(=O)(=O)O | 14.1% | 
27 | O=C[C@@H](O)[C@H](O)[C@H](O)CO | 4.09% | 
28 | CC(=O)OC1CCC(C(C)(C)C)CC1 (stereo not given) | 9.95% | 
29 | O=S(=O)(O)c1cc(I)c(O)c2ncccc12 | 5.81% [at 52.9 µM] | 
30 | CCCCCCCCCCCC(C)=O | 5.57% | 
31 | CC(=O)Nc1ccc(S(=O)(=O)Nc2cc(C)on2)cc1 | 9.05% [at 52.9 µM] | 
32 | COCc1nnc(-c2ccc[n+]([O-])c2)n1-c1c(Cl)c(Cl)cc2[nH]c(=O)c(=O)[nH]c12 |  | 6.33 µM (active)
33 | CC(=O)SCC(CC(=O)c1ccc(C)cc1)C(=O)O (stereo not given) | 26.8% [at 52.9 µM] | 
34 | O=Cc1ccc(C(=O)O)cc1 | 17.3% | 
35 | N#Cc1cc(NC(=O)C(=O)O)c(Cl)c(NC(=O)C(=O)O)c1 | 14.8% [at 52.9 µM] | 
36 | COC(=O)c1ccc(C(=O)O)cc1 | 24.1% | 
37 | CC1(C)C(=O)C(C)(C)C1=O | 1.76% | 
38 | CCc1ccc(CC)cc1 | 2.37% | 
39 | CO/N=C(\C(=O)O)c1csc(NC(=O)CCl)n1 | 8.47% [at 52.9 µM] | 
40 | CCCC(=O)OC | 4.8% | 
